Laboratory results as given in PubChem BioAssay AID771 (SRMLSC, 2007).
Screen size: about 3,300 compounds; about 55 (2%) were called active.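 How the source made its calls: active means growth inhibition above 90%, meaning viable cell count by imaging cut by more than 90% versus vehicle controls; inactive means growth inhibition below 90%.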 Many of the other results were omitted from the sample, so actives are more common in it than they were.

Test: HT29 colon tumor cell growth inhibition, primary screen, imaging, high content imaging, 48 h, CellTiter-Glo (AID 771);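 on condensed nuclei: condensed means Hoechst nuclear area under control median minus 1.5 SD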
Conditions: HCS imaging cell count, at 10 µM, stronger effect = higher value; for condensed nuclei: measured here: percent cells with condensed nuclei
[1] = measured here: ATP CellTiter-Glo viability inhibition

SMILES	growth inhibition	condensed nuclei [%]	growth inhibition [1] [%]
O=C(Nc1ccncc1)c1c(O)c2ccccc2n(Cc2ccccc2)c1=O	-29.4% (inactive)	1.56	-27.2
CCOc1ccc(-n2c(O)c(C=NCCN3CCNCC3)c(=O)[nH]c2=O)cc1	46.2% (inactive)	2.45	-8.84
CC[C@@H](CO)NC(=O)[C@@H]1C=C2c3cccc4c3c(cn4C)C[C@H]2N(C)C1	12.4% (inactive)	0.97	
Cc1c2ccncc2c(C)c2c1[nH]c1ccccc12	97% (active)	22.4	
COCCOC(=O)c1c(N)n(Cc2ccco2)c2nc3ccccc3nc12	-45.9% (inactive)	3.74	-19.7
CC1(C)CC(=O)C(C=NCCN2CCN(C(=O)Cc3ccc(F)cc3)CC2)=C(O)C1	44.1% (inactive)	1.29	0.25
Nc1c(C(=O)NCc2ccco2)c2nc3ccccc3nc2n1CCN1CCCCC1	96.7% (active)	15.6	86.4
CN1C[C@H](CNC(=O)OCc2ccccc2)C[C@@H]2c3cccc4c3c(cn4C)C[C@H]21	93.2% (active)	18.1	
CC1(c2ccccc2)NCCN2C(=O)CSC21 (stereo not given)	-10.3% (inactive)	1.47	-1.15
Nc1c(C(=O)NCc2ccco2)c2nc3ccccc3nc2n1Cc1ccc(F)cc1	34.1% (inactive)	1.57	32.2
COc1ccccc1-n1c(O)c(C=NCCCn2ccnc2)c(=O)[nH]c1=O	-20.9% (inactive)	3.63	8.58
c1ccc2c(c1)[nH]c1cnccc12	-8.76% (inactive)	2.05	
Cc1ccc(C)c(C2(O)CC(C)N(C)CC2C)c1 (stereo not given)	-0.27% (inactive)	2.34	1.07
CC(C)[C@@]1(NC(=O)[C@@H]2C[C@@H]3c4cccc5[nH]cc(c45)C[C@H]3N(C)C2)O[C@@]2(O)[C@@H]3CCCN3C(=O)[C@H](Cc3ccccc3)N2C1=O	88.7% (inactive)	10.3	
CCOC(=O)[C@@]1(C#N)[C@@H]2C=CC(C(N)=O)=CN2[C@@H](C(N)=O)[C@@H]1c1cccc(Cl)c1	1.36% (inactive)	1.63	-5.1
